# From PubChem BioAssay (NCI)
# The panel holds about 83,000 compounds, 20% with a hit somewhere; the sample as a whole holds those more often.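 Single-concentration screen, 48 h exposure, 96-well plates. Endpoint: percent growth. Below 10 = active.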 Unmarked numbers belong to inactive results.
# Test system: T-47D breast
# Test: NCI-60 one-dose screen, 48 h (100 = growth as untreated, 0 = no growth, -100 = all killed)
# Details: 10 µM unless noted
row,Structure (SMILES),growth [%]
1,CC(CCC#N)(CCC#N)C(=O)c1ccccc1,93.8
2,Nc1ncnc(Nc2ccccc2)n1,96.3
3,O=Cc1c(O)c2ccccc2[nH]c1=O,106

# Test system: BT-549 breast
# Test: as above
# Details: 10 µM unless noted
row,Structure (SMILES),growth [%]
1,NC(=O)NCCO,101
2,Ic1cccs1,107
3,O=S1(=O)c2ccccc2Oc2ccccc21,113
4,CSc1nc2[nH]ncc2c(=O)[nH]1,88.9
5,CC(=O)NC(O)C(Cl)Cl (stereo unspecified),85.9
6,COC(=O)c1cccc([N+](=O)[O-])c1,131
7,CC(CC(CCC(=O)O)(c1ccccc1)c1ccccc1)N(C)C (stereo unspecified),68.1
8,COC1OC(C(O)C(O)CO)C(O)C(O)C1O (stereo unspecified),91
9,CCOC(C=O)OCC,103
10,CC(C)C(C)(C)C(=O)C(C)(C)C(C)(C)C,82
11,CCC(C)c1c(N)n(S(=O)(=O)c2ccc(C)cc2)oc1=O (stereo unspecified),110
12,CCN(C(=O)Nc1ccccc1Cl)c1ccccc1,106
13,CCN(C(C)=O)c1ccc([N+](=O)[O-])cc1,117
14,O=C(O)c1ccc([N+](=O)[O-])cc1S(=O)(=O)O,108
15,C/C(=N\N=C(/C)c1cccc([N+](=O)[O-])c1)c1cccc([N+](=O)[O-])c1,46.6
16,CC(C)(N)CO[C@H]1C[C@H]2CC[C@@]1(C)C2(C)C,93.5
17,C1C[S+]2CC[S+]1CC2,97
18,NNc1ncnc2c1ncn2C1OC(CO)C(O)C1O (stereo unspecified),42.3
19,Cc1[nH]nc(C(N)=O)c1[N+](=O)[O-],109
20,CCCCCC(=O)OCCC1CCCCC1,98.7

# Test system: MDA-MB-435 melanoma
# Test: as above
# Details: 10 µM unless noted
row,Structure (SMILES),growth [%]
1,NC(=O)NCCO,101
2,Ic1cccs1,107
3,O=S1(=O)c2ccccc2Oc2ccccc21,101
4,CSc1nc2[nH]ncc2c(=O)[nH]1,103
5,CC(=O)NC(O)C(Cl)Cl (stereo unspecified),103
6,COC(=O)c1cccc([N+](=O)[O-])c1,117
7,CC(CCC#N)(CCC#N)C(=O)c1ccccc1,107
8,O=C(NCc1ccccc1)c1cccc([N+](=O)[O-])c1,98.4
9,CC(CC(CCC(=O)O)(c1ccccc1)c1ccccc1)N(C)C (stereo unspecified),105
10,Cc1ccc(C2CCCCC2)cc1Br,100
11,COC1OC(C(O)C(O)CO)C(O)C(O)C1O (stereo unspecified),105
12,C=CCS(C)(=O)=O,96.7
13,C/C(=N\Nc1ccc([N+](=O)[O-])cc1[N+](=O)[O-])c1ccc(Br)cc1,98.4
14,Nc1ncnc(Nc2ccccc2)n1,107
15,CCOC(C=O)OCC,102
16,C/C(=N\O)c1ccccn1,94.3
17,CC(C)C(C)(C)C(=O)C(C)(C)C(C)(C)C,108
18,C=C(C)COc1ccc(C(C)(C)C)cc1,93.4
19,CCC(C)c1c(N)n(S(=O)(=O)c2ccc(C)cc2)oc1=O (stereo unspecified),107

row,Structure (SMILES),growth [%]
1,CCN(C(=O)Nc1ccccc1Cl)c1ccccc1,98.3
2,CCN(C(C)=O)c1ccc([N+](=O)[O-])cc1,116
3,NNc1ncccn1,91
4,O=C(O)c1ccc([N+](=O)[O-])cc1S(=O)(=O)O,108
5,CC(C)C1CCC(C)C(O)C1 (stereo unspecified),93.5
6,CC(=O)Oc1c(Cl)cccc1-c1ccccc1,104
7,O=Cc1c(O)c2ccccc2[nH]c1=O,118
8,C/C(=N\N=C(/C)c1cccc([N+](=O)[O-])c1)c1cccc([N+](=O)[O-])c1,98.9
9,CCCNS(=O)(=O)c1ccc(Cl)cc1,93.3
10,CC(C)C(=O)OCCOc1ccc(C(C)(C)C)cc1,87.5
11,COc1cccc(C(=O)O)c1OC,90.9
12,CC(C)(N)CO[C@H]1C[C@H]2CC[C@@]1(C)C2(C)C,94.7
13,OCCc1ccc(Cl)cc1,92.3
14,O=C(Nc1cccc(Cl)c1)c1ccc(Cl)cc1Cl,89.1
15,C1C[S+]2CC[S+]1CC2,109
16,O=C(Oc1ccccc1Cl)c1ccc(Cl)cc1Cl,95.4
17,NNc1ncnc2c1ncn2C1OC(CO)C(O)C1O (stereo unspecified),56.4
18,Cc1[nH]nc(C(N)=O)c1[N+](=O)[O-],105
19,CCCCCC(=O)OCCC1CCCCC1,100
